Values joined by “and” are separate entries in the source; they are usually repeats but may differ in a detail not shown here. Identical values can stand only once.
experiment: MEP2-GFP expression modulation in yeast, confirmation, flow cytometry, third cherry pick, S. cerevisiae (AID 504321);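 further: median per-cell GFP fluorescence by flow cytometry across all yeast cells; ratio of sample to DMSO median GFP so 100% equals the DMSO level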; conditions: S. cerevisiae MEP2-GFP strain, 3 h, at 10 µM, hits give high values;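 active means GFP response vs DMSO above 150% with enough events counted; inconclusive means fewer than 70 events counted for a yeast strain; inactive means the rest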

GFP response vs DMSO, inactive:
COc1ccc(NC(=O)O/N=C2/CCCc3ccc(OC)cc32)cc1 112%, C=CCNc1ncnc2ccccc12 114%, CCN(CC)c1ncnc2ccc(Br)cc12 114%, OCc1ccnc2c(O)cccc12 108%, CC(=O)Nn1cnc2c(c1=O)C1(CCCCC1)Cc1ccccc1-2 114%, C/C(=C\C(=O)c1ccccc1)Nc1ccc(O)cc1 105%, O=C(O)c1ccccc1-c1ccccc1C(=O)Nc1ccc(-c2nc3cc(Cl)ccc3o2)cc1 116%, COc1cc(OC)cc(C(=O)Nc2ccc(-c3nc4ccccc4o3)cc2)c1 110%, Nc1cccc2c1C(=O)c1ccc(Cl)cc1C2=O 116%, O=C(Nc1ccccc1)O/N=C1\CCCCC1c1ccc([N+](=O)[O-])cc1[N+](=O)[O-] (stereo not given) 105%, O=C(N/N=C/c1ccccc1O)c1cccc2ccccc12 110%, OCCN1CCN(c2ncnc3ccc(Br)cc23)CC1 112%, NC(=O)COc1cccc2cccnc12 108%, NC(=O)c1ccnc2c(O)cccc12 108%, CS(=O)(=O)Oc1ccc(Br)c2cccnc12 110%, COC1=C/C(=C/c2c(N)n3cc(C)sc3nc2=O)C=CC1=O 131%, COc1ccccc1Nc1nc(NCCC(C)C)nc(N)c1[N+](=O)[O-] 105%, C/C(=C\C(=O)c1ccc(Cl)cc1)Nc1ccc(Br)cc1 105%, COc1ccc(-c2cc(C(F)(F)F)nc(S(C)(=O)=O)n2)cc1OC 114% and 121%, Nc1c(O)ccc2c1C(=O)c1ccccc1C2=O 105%

Reference: PubChem BioAssay AID504321 (NMMLSC, 2011)
